SIRT5 block: SIRT5 desuccinylase inhibitors, primary screen, biochemical, fluorescence imaging, single point, set 5. Purified SirT5, succinyl-peptide AMC, trypsin-coupled fluorescence. inhibition, % at 15 µM. 330,000 tested, 1.1% active; in the data active = inhibition above about 15%
Target sequence (Q9NXA8 whole entry, looked up): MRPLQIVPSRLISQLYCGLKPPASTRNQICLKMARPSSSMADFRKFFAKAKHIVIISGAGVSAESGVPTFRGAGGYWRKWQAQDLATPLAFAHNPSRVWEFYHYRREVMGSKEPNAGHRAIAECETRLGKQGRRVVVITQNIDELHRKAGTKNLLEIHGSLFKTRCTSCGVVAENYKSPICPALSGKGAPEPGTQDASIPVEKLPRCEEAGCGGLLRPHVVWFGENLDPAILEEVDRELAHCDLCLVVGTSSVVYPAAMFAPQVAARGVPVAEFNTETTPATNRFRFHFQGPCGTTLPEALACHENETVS
NSD2 inh: NSD2 histone methyltransferase inhibitors, primary screen, biochemical, AlphaScreen, single concentration, set 2. inhibition, % at 12.5 µM. Histone-lysine N-methyltransferase NSD2 (Homo sapiens), O96028. NSD2 peptide methylation, 120 min. AID 743445, 2014. 310,000 tested, 0.54% active; in the data active = inhibition above about 50%
SUMO HTRF inh: inhibitors of in vitro SUMOylation cascade, primary screen, biochemical, HTRF, uHTS; SUMO-conjugating enzyme UBC9 (Homo sapiens), P63279; HTRF SUMOylation assay, SAE1/SAE2 + UBC9; inhibition, % at 35 µM; 290,000 tested, 0.36% active; AID 2006, 2009; in the data active = inhibition above about 50%, passing the limit was not always enough
Casp6 inh: human caspase-6 inhibitors, primary screen, biochemical, VEID-R110 fluorescence, single point, set 2; 350,000 tested, 0.53% active; inhibition, % at 12.5 µM; P55212; purified caspase-6, Z-VEID-R110 cleavage fluorescence; AID 686996, 2013;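 active = mean inhibition across replicates at least about 35%, with every replicate also reaching that limit, limit read from the data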;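 also: 0% = median of neutral control wells and 100% = no fluorescence left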
Alpha artifact: AlphaScreen signal interference with preloaded methylated product, dose response, artefact control for NSD2 inhibitor project, biochemical, cherry-picked samples; shares compounds with NSD2 inh; AlphaScreen artifact counterscreen, preloaded methylated H4 peptide; AC35, µM (highest dose often 10 µM), inactives show at the highest dose activity change, negative = signal loss; 1,500 tested, 9.4% active; call rule not given here
An asterisk follows results filed as active; . = no result shown. This is a sample that favours compounds with a hit; in the whole collection about 1.6% have one here.

SMILES	SIRT5 block	NSD2 inh	SUMO HTRF inh	Casp6 inh	Alpha artifact
CN(C(=O)CSc1nc(-c2ccc(C(C)(C)C)cc2)c(C#N)c(=O)[nH]1)C1CCCCC1	17*	60*	14	35*	-3%
COc1cccc(CNc2cccc3cccnc23)c1O	.	50*	63	.	-5%
Cc1cccc(C=Nc2ccc3c4c(cccc24)CC3)c1O	.	1	10	.	.
COc1ccc(S(=O)(=O)Nc2ccc3c(c2)C(=O)N([C@@H](C)CO)C[C@@H](C)[C@H](CN(C)Cc2ccncc2)OCCCC[C@H](C)O3)cc1	17*	.	.	-2	.
C=CCc1cc(/C=C/c2nc(O)c([N+](=O)[O-])c(=O)[nH]2)cc(OC)c1O	9	78*	13	39*	-9%
O=C(O)COc1ccc2c(c1)O/C(=C\c1ccco1)C2=O	11	66*	43	52*	-2%
C[C@H]1CN([C@@H](C)CO)C(=O)Cc2cc(NC(=O)NC3CCCCC3)ccc2O[C@@H]1CN(C)Cc1ccc2c(c1)OCO2	10	.	.	-4	.
COc1ccc(OC)c(/C=C2\SC(=S)N(NS(=O)(=O)c3ccc(C)cc3)C2=O)c1	0	52*	25	0	-11%
COc1ccc(S(=O)(=O)N[C@@H]2C=C[C@H](CC(=O)NCc3ccccc3F)O[C@@H]2CO)cc1	4	.	.	0	.
CC(C)(C)c1[nH]nc2c1C(C1C=CCCC1)C(C#N)=C(N)O2 (stereo unspecified)	.	127*	-4	.	-6%
O=S(=O)(Nc1cc(Sc2cccc3cccnc23)c(O)c2ccccc12)c1ccccc1	0	56*	24	-1	-13%
CN1CC2(Cc3c1ccc1ccccc31)C(=O)OC(C)(C)OC2=O	.	87*	28	.	1%
COc1ccc(CN(C)C[C@@H]2Oc3ccc(NC(=O)Nc4ccc(F)cc4)cc3CC(=O)N([C@H](C)CO)C[C@@H]2C)cc1	4	.	.	2	.
CCCC1Nc2ccc(C(=O)O)cc2C2C=CCC12 (stereo unspecified)	.	92*	37	.	-1%
COc1ccc(C(C[N+](=O)[O-])c2c(C)[nH]n(-c3ccccc3)c2=O)cc1 (stereo unspecified)	0	92*	87*	26	-3%
Cn1c(CSCc2ccccc2)nnc1SCC(=O)Nc1nccs1	.	120*	2	.	-1%
COc1ccc(CN(C)C[C@H]2Oc3ccc(NC(=O)Nc4ccc(OC)cc4)cc3C(=O)N([C@H](C)CO)C[C@H]2C)cc1	-3	.	.	2	.
C[C@@H]1CN([C@@H](C)CO)C(=O)Cc2cc(NS(=O)(=O)c3ccc(F)cc3)ccc2O[C@@H]1CN(C)C	0	.	.	0	.
CCOC(=O)Nc1cc(C(=O)OC)ccc1C	-3	119*	-1	-1	5%
CCCCOc1cc(NCc2ccccc2)c2ncn(C(C)C)c2c1	.	.	.	5	.
COc1ccc(C(=O)OCC(=O)Nc2c(C)n(C)n(-c3ccccc3)c2=O)cc1	-2	51*	.	-3	-2%
CCCNC(=O)Nc1ccc2c(c1)OC[C@H](C)N(CCC)C[C@@H](C)[C@@H](OC)CN(C)C2=O	11	.	.	1	.
COc1ccc(OCC(=O)NNc2c3ccccc3nc3ccccc23)cc1	.	61*	2	.	3%
CCOC(=O)c1c(C#N)c(SCC(=O)Nc2ccc(OC)cc2)nc2c1CN(CC)CC2	.	70*	0	.	-3%
Cc1cc(C(=O)Nc2cccc3c2O[C@@H](CN(C)Cc2ccccc2)[C@H](C)CN([C@H](C)CO)C3=O)n(C)n1	-2	.	.	1	.
SMILES	SIRT5 block	NSD2 inh	SUMO HTRF inh	Casp6 inh	Alpha artifact
COc1ccc(S(=O)(=O)N[C@@H]2CC[C@H](CCn3cc(-c4cccc(F)c4)nn3)O[C@H]2CO)cc1	-4	.	.	.	.
CCCNC(=O)N1C[C@H](O)COC[C@@H]2O[C@@H](CC(=O)N[C@H]3CCN(Cc4ccccc4)C3)CC[C@H]21	-2	.	.	4	.
COc1ccc(C(=O)Nc2ccc3c(c2)OC[C@H](C)NC[C@@H](C)[C@H](OC)CN(C)C3=O)cc1	-1	.	.	-3	.
C[C@H](CO)N1C[C@H](C)[C@H](CN(C)C(=O)CCCN(C)C)OCCCC[C@H](C)Oc2ccc(NC(=O)Cc3ccccc3)cc2C1=O	-2	.	.	-1	.
CCN(CC)CCNC(=O)c1cccc(NC(=O)C(=O)c2cc(Br)ccc2NC(C)=O)c1	-1	57*	13	-13	-3%
O=C(CSc1nc(SCC(=O)NCc2ccccc2)n(-c2ccccc2)n1)NCc1ccccc1	1	81*	-4	5	-2%
C[C@H]1CN([C@@H](C)CO)C(=O)c2cc(NC(=O)C3CCCCC3)ccc2O[C@H]1CN(C)Cc1ccccc1	-5	.	.	-1	.

Assay outcomes: PubChem, several laboratories
